This passage reports composite z-score and z-score results from PubChem BioAssay.

Assay [1] can be described thus: small molecules captured by biotinylated probe aFSTL3 – biochemical, small-molecule microarray, fluorescence 635/667, stem cell growth factor project, primary screen (AID 1064).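 Note: measures binding of the biotinylated anti-FSTL3 antibody to printed compounds.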 As to conditions: higher = more signal.
A short description of assay [2]: binders from COS7 lysate, DM2A8 probe, primary screen, torsin A project, cell lysate, small-molecule microarray, fluorescence 635/667 (AID 1065). The following applies: higher = more signal, COS7 lysate expressing mutant human TOR1A.
Assay [3] in a line: small molecules captured by biotinylated probe aFGF2 – biochemical, small-molecule microarray, fluorescence 635/667, stem cell growth factor project, primary screen (AID 1067).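 Note: measures binding of biotinylated aFGF2 protein to printed compounds on slides; z-score merges feature fluorescence and signal-to-noise across triplicate slides.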 The following applies: higher = more signal.
The nature of assay [4]: small molecules captured by biotinylated probe aFGF10 – biochemical, small-molecule microarray, fluorescence 635/667, stem cell growth factor project, primary screen (AID 1071).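 Note: score merges 667 nm spot intensity and signal to noise from triplicate slides.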 As to conditions: higher = more signal.
Assay [5] has as its target Neurogenic locus notch homolog protein 2 (Homo sapiens) (UniProt Q04721). Put plainly: small molecules binding Notch2 protein – biochemical, small-molecule microarray, 635 nm fluorescence, stem cell growth factors, primary screen (AID 1073). As to conditions: higher = more signal.
Assay [6] deals with Pro-neuregulin-1, membrane-bound isoform (Homo sapiens) (UniProt Q02297). Put plainly: small molecules binding neuregulin-1 protein – biochemical, small-molecule microarray, fluorescence 635/667, psychiatric disease protein project, primary screen (AID 1075).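 Note: score combines 667 nm spot fluorescence with signal to noise.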 The following applies: NRG1 binding, 635 nm fluorescence, higher = more signal.
Pro-neuregulin-1, membrane-bound isoform (Homo sapiens), sequence (Q02297 whole entry, looked up, the tested form may be a part, canonical isoform): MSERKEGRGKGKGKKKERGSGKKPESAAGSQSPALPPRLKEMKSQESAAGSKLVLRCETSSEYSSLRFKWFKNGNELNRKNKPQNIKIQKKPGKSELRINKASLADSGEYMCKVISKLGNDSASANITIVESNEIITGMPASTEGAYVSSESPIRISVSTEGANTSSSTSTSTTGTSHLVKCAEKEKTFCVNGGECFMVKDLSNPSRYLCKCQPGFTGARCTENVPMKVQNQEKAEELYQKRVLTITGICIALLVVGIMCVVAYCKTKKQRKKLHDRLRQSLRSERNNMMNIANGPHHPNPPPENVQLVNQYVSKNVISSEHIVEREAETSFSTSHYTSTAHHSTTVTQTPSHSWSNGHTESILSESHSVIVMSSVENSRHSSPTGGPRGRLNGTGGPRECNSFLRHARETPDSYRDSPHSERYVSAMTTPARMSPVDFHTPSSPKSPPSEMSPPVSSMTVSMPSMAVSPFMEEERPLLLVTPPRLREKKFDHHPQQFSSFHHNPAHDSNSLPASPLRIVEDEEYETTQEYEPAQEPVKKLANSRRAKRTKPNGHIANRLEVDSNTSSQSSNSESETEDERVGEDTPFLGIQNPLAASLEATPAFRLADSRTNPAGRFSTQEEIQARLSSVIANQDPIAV
Assay [7] relates to Neuregulin-1 EGF-like domain. The experiment in a line: small molecules binding NRG1 EGF domain – biochemical, small-molecule microarray, 635 nm fluorescence, primary screen (AID 1081).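 Note: binding of the protein to compounds printed on small-molecule microarray slides.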 The following applies: higher = more signal.
Assay [8] in a line: FRG1 expression reporter modulators in myotubes – cell-based, C2C12 myotubes, firefly/Renilla luciferase, luminescence, FRG1 inhibition for FSHD, primary screen (AID 1084). The following applies: FRG1 promoter luciferase, higher = more signal, called active from +8 up or from −8 down.
Assay [9] in a line: small molecules captured by biotinylated probe aFST – biochemical, small-molecule microarray, fluorescence 635/667, stem cell growth factor project, primary screen (AID 1086).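 Note: score merges 667 nm fluorescence with signal-to-noise of each printed compound spot.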 The following applies: higher = more signal.
Assay [10] is described as follows: binders of probe aHhip on microarray, primary screen, stem cell growth factor project, biochemical, small-molecule microarray, fluorescence 635/667 (AID 1087).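 Note: score merges spot fluorescence at 667nm with spot signal to noise ratio.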 The following applies: higher = more signal.
The subject of assay [11] is PRMT1 (protein arginine N-methyltransferase 1). The experiment in a line: small molecules binding arginine methyltransferase PRMT1 – biochemical, small-molecule microarray, 635 nm fluorescence, primary screen (AID 1088).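 Note: binding of Prmt1 protein to compounds spotted on small-molecule microarray slides.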 The following applies: higher = more signal.
Assay [12] is described as follows: growth effects on S. cerevisiae YJM789 – YJM789 clinical isolate, OD600, 24 h, basal, primary screen (AID 1089).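 Note: growth of clinical yeast isolate S. cerevisiae YJM 789 seeded 1000 cells per well; test concentration not given here.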 The following applies: higher = more signal, called active from +8 up or from −8 down.
Assay [13] can be described thus: S. pombe growth modifiers, basal conditions – strain 972, OD600, 24 h, no modulator, primary screen (AID 1090).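 Note: basal condition with compound alone and no growth modifier present; test concentration not given here.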 As to conditions: S. pombe 972 growth, higher = more signal, called active from +8 up or from −8 down.
Assay [14] can be described thus: budding yeast growth modifiers under rapamycin – strain BY4716, OD600, 96 h, primary screen (AID 1091). Note: test concentration not given here. As to conditions: S. cerevisiae BY4716 + rapamycin, higher = more signal, called active from +8 up or from −8 down.
In assay [15] the target is Torsin-1A-interacting protein 2 (Homo sapiens) (UniProt Q8NFQ8). The experiment in a line: small molecules binding lysate-expressed LULL1 – cell lysate, human LULL1 lysate, 635/667 nm fluorescence, primary screen (AID 1092).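 Note: probe is lysate of COS7 cells overexpressing human LULL1; score merges per-feature 667 nm fluorescence with signal-to-noise.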 As to conditions: small-molecule microarray, hLULL1 lysate binding, 635 nm fluorescence; higher = more signal.
Torsin-1A-interacting protein 2 (Homo sapiens), sequence (Q8NFQ8 whole entry, looked up): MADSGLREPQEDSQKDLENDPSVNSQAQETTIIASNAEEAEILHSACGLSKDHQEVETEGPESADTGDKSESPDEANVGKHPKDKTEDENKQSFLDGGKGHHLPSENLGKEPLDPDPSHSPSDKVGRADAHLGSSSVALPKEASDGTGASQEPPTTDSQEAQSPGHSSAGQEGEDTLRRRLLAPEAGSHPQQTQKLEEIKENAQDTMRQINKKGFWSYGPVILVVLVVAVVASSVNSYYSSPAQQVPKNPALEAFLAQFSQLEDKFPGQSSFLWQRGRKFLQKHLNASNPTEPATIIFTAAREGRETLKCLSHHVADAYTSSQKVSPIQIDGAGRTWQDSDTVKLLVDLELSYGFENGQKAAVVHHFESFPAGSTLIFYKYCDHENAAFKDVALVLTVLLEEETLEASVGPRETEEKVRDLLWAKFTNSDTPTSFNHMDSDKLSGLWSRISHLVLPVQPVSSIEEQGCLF
The nature of assay [16]: optical density change of DRC41 E. coli – strain DRC41, OD650, 24 h, E. coli filamentation project, primary screen (AID 1093).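 Note: MC1000 strain lacking acrAB efflux and sulA so SOS filamentation is blocked; test concentration not given here.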 The following applies: E. coli DRC41 growth, higher = more signal, called active from +8 up or from −8 down.
Assay [17] is described as follows: probe aLefty2 binding to arrayed compounds – biochemical, biotinylated probe, 635/667 nm fluorescence, primary screen (AID 1094).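 Note: score merges spot fluorescence near 667 nm with spot signal-to-noise ratio.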 As to conditions: small-molecule microarray, higher = more signal.
The subject of assay [18] is Noggin (protein binding on small-molecule microarray). Put plainly: small molecules binding Noggin protein – biochemical, 635/667 nm fluorescence, primary screen (AID 1095).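 Note: score merges 667 nm feature fluorescence with signal to noise over triplicate slides.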 The following applies: 635 nm fluorescence, higher = more signal.
For assay [19], the target named is Neurogenic locus notch homolog protein 3 (Homo sapiens) (UniProt Q9UM47). The experiment in a line: small molecules binding NOTCH3 protein – biochemical, 635/667 nm fluorescence, primary screen (AID 1096). The following applies: small-molecule microarray, 635 nm fluorescence, higher = more signal.
The nature of assay [20]: probe aEGFR binding to arrayed compounds – biochemical, biotinylated probe, 635/667 nm fluorescence, primary screen (AID 1097).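 Note: probe is a biotinylated anti-EGFR antibody binding compounds printed on slides; score combines fluorescence near 667 nm and signal to noise of each spot.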 The following applies: small-molecule microarray, higher = more signal.

Values joined by “and” are separate entries in the source; they are usually repeats but may differ in a detail not shown here. Equal values may be shown once. Active and inactive are the calls of the source.

Neurogenic locus notch homolog protein 2 (Homo sapiens), sequence (Q04721 whole entry, looked up, canonical isoform): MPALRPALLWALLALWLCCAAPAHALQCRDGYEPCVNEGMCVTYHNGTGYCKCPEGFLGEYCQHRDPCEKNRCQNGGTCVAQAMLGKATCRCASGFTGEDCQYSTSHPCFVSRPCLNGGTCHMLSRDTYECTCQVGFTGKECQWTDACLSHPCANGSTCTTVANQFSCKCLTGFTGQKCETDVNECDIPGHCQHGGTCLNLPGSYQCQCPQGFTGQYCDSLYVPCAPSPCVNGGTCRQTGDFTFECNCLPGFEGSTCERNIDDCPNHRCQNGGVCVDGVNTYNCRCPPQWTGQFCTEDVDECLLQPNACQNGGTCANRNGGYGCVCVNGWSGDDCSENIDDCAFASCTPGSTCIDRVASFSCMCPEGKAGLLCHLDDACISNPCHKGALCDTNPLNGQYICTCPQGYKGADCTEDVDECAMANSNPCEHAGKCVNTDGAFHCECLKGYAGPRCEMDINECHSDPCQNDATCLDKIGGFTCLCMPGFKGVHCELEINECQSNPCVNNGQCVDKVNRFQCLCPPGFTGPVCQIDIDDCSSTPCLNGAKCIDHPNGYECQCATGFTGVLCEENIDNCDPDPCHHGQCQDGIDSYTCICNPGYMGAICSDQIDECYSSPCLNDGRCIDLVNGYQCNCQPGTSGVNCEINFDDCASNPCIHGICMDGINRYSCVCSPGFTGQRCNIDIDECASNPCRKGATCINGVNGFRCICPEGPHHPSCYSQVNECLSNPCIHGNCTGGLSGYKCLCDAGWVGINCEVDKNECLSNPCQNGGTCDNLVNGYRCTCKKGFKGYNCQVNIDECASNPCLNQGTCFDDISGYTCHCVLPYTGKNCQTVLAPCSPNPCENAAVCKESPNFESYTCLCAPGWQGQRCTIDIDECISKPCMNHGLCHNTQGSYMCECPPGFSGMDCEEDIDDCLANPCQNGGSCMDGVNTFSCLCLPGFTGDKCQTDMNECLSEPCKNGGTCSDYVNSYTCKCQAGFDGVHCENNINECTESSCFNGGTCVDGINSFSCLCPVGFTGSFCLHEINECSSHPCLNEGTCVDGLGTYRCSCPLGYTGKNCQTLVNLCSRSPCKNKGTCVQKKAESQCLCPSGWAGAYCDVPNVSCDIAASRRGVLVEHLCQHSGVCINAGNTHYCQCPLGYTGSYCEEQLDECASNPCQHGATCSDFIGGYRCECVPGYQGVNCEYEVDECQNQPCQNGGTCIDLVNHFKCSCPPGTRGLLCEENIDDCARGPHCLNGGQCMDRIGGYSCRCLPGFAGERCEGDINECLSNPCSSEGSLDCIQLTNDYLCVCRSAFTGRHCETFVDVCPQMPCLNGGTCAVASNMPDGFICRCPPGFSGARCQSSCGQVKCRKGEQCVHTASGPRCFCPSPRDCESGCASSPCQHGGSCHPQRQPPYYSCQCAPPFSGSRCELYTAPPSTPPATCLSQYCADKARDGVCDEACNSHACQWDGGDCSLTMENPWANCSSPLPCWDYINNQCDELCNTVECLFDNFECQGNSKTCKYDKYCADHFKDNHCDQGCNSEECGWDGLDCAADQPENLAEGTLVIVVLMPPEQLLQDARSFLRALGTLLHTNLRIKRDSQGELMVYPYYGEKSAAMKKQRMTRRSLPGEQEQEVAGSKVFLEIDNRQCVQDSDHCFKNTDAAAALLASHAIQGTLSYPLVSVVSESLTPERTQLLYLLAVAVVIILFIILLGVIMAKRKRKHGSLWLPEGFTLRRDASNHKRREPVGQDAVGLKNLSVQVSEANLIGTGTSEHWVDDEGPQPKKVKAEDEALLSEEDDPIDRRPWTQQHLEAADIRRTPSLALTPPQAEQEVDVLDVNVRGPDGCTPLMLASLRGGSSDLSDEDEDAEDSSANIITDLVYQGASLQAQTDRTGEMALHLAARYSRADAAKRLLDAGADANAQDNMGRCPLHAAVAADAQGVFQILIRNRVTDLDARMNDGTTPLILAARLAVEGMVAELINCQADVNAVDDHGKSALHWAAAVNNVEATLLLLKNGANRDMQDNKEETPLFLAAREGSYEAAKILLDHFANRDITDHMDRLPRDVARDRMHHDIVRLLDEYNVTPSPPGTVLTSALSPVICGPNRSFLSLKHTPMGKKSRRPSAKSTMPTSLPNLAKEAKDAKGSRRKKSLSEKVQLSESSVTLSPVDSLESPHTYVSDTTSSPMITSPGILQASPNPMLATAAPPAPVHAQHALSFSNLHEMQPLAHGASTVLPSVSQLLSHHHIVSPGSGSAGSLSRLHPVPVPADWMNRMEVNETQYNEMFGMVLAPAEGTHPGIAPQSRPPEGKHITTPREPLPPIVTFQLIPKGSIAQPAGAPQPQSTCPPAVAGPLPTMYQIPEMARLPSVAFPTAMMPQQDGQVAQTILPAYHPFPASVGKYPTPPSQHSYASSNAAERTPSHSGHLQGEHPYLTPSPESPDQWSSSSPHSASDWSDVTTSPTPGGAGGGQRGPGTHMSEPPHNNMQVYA

For `C=CCN(CCCC)C(=O)C(c1cccs1)N(C(=O)/C=C\C(=O)O)c1ccc(CCO)cc1` (stereo not given), the composite z-score is 0.655 and 1.21 in [1]; 0.005 and 0.531 in [2]; -0.0493 and -0.166 in assay [3]; 0.115 and -1.62 in [4]; -1.83 and -2.34 in assay [5]; 0.863 and -0.409 in assay [6]. The composite z-score in assay [7] was 0.867 and -0.0384; in [9], -0.498 and -1.07; in [10], -0.137 and -0.296; in assay [11], -1.13 and -0.631; in [15] it was 0.413 and 0.484; in assay [17], 0.0113 and -0.145. In addition, the composite z-score in assay [18] was -2.58 and -3.71; in [19], -1.26 and -0.946; in assay [20], -0.315 and -0.346. Also, the z-score in assay [8] is 1.61 (inactive) and 1.37 (inactive); in assay [12] it was -0.924 (inactive) and 0.0434 (inactive); in assay [13], -0.13 (inactive) and -0.354 (inactive); in [14] it was 0.161 (inactive) and 0.541 (inactive); in assay [16], 0.0144 (inactive) and -0.312 (inactive).
Consider `C=CCN(C(=O)C1N(CCOCCO)C(=O)C2C(C(=O)O)C3C=CC21O3)C(C)(C)C` (stereo not given), for which the composite z-score is 0.977 and 0.412 in assay [1]; -0.768 and -0.863 in assay [2]; -0.25 and -0.262 in assay [3]; -1.82 and -1.11 in assay [4]; -2.44 and -1.36 in assay [5]; -0.774 and -0.717 in [6]. Also, the composite z-score in [7] was -0.643 and -0.383; in assay [9] it was -1.09 and -1.91; in [10], -0.175 and 0.0156; in [11] it was -1.26 and -0.124; in assay [15], -1.29 and -1.44; in assay [17], -0.251 and -0.197. The composite z-score is -2.02 and -1.83 in [18]; -1.49 and -0.757 in assay [19]; -0.323 and -0.241 in assay [20]. Moreover, the z-score in assay [8] is 0.97 (inactive) and -0.383 (inactive); in assay [12], -0.419 (inactive) and -0.683 (inactive); in assay [13], -0.378 (inactive) and -0.505 (inactive); in [14], -0.357 (inactive) and -0.658 (inactive); in assay [16] it was 0.389 (inactive) and 0.267 (inactive).
Regarding `C=CCN(Cc1ccccc1)C(=O)C1N(c2c(Cl)cccc2CO)C(=O)C2C(C(=O)O)C3C=CC21O3` (stereo not given), the composite z-score in [1] was 1.77 and 1.95; in [2] it was -1.28 and -0.799; in assay [3], -0.176 and -0.166; in [4], -1.74 and -0.702; in assay [5] it was -2.4 and -2.37; in assay [6], -1.18 and -0.797. The composite z-score in assay [7] was -0.822 and -0.464; in assay [9] it was -0.877 and -0.563; in [10], -0.418 and -0.137; in [11], -1.44 and -1.17; in assay [15] it was -1.2 and -1.34; in assay [17] it was -0.114 and 0.0686. The composite z-score in assay [18] was -2.68 and -3.18; in [19] it was -2.25 and -1.57; in assay [20], -0.21 and -0.395. For the same compound, the z-score in [8] is -1.05 (inactive) and 1.16 (inactive); in assay [12] it was -3.28 (inactive) and 1.06 (inactive); in assay [13], -0.875 (inactive) and -0.0197 (inactive); in assay [14], -1.39 (inactive) and 0.236 (inactive); in [16], 3.06 (inactive) and 1.29 (inactive).
As for `O=C1C[C@]2(c3ccc([N+](=O)[O-])cc3)C(=O)N(Cc3ccccc3)c3cc(CO)ccc3[C@H]2N1C1CCCCC1`, the composite z-score in [1] is -0.391 and -0.0715; in assay [2], 0.0304 and -0.0759; in assay [3], -0.145 and 0.103; in [4], -0.416 and 0.208; in assay [5] it was 0.168 and 0.853; in assay [6] it was -0.183 and 0.819. Also, the composite z-score in assay [7] was 1.25 and 1.12; in [9], -0.0791 and -0.129; in assay [10], -0.185 and 1.38; in assay [11] it was 1.33 and 0.39; in assay [15], 2.21 and 1.14; in [17], -0.21 and 0.668. In addition, the composite z-score in assay [18] was 0.469 and 0.225; in assay [19], 0.219 and 0.161; in [20], -0.0828 and 0.805. Moreover, the z-score in [8] was -0.0521 (inactive) and 0.981 (inactive); in assay [12], -0.754 (inactive) and -0.363 (inactive); in assay [13], 0.31 (inactive) and -0.838 (inactive); in [14], -1.02 (inactive) and 3.78 (inactive); in assay [16], 0.245 (inactive) and 0.545 (inactive).
Turning to `CCOC(=O)C[C@H]1[C@H](OC(=O)c2ccccc2-c2ccccc2)[C@@H](NC(=O)Cc2ccc(OC)cc2)c2cc(OCCCO)ccc2N1C(=O)c1ccc2ccccc2n1`, the composite z-score in [1] is -0.21 and 0.27; in [2], 0.266 and 0.395; in assay [3], -0.0781 and 0.16; in assay [4], 0.27 and 0.319; in assay [5], 0.305 and 0.361; in [6], 0.147 and 0.653. The composite z-score in [7] is -0.529 and 0.0101; in [9], 0.442 and 0.575; in assay [10], -0.0645 and -0.0672; in [11], -0.557 and 0.587; in assay [15], 0.347 and 0.379; in assay [17], -0.0953 and 0.0397. For the same compound, the composite z-score was 0.248 and 0.329 in assay [18]; 0.0452 and 0.418 in assay [19]; -0.0107 and 0.182 in assay [20]. The z-score in [8] is -0.0725 (inactive) and 0.266 (inactive); in assay [12], -0.321 (inactive) and -0.249 (inactive); in [13], -0.0002 (inactive) and -0.478 (inactive); in assay [14], -0.411 (inactive) and 0.456 (inactive); in assay [16] it was 2.43 (inactive) and 1.41 (inactive).
Consider `C=C[C@@H](OC)[C@H](O)c1ccc(OC)c(O)c1`, for which the composite z-score in assay [1] is -0.407 and 0.724; in [2], 0.415 and -0.675; in assay [3], 0.177 and -0.175; in assay [4], 0.0573 and -1.49; in [5], 0.113 and -0.602; in [6], -0.44 and -0.559. Moreover, the composite z-score in assay [7] was 0.225 and -0.758; in assay [9], -0.209 and -0.844; in [10] it was -0.0994 and -0.296; in assay [11], 0.852 and -0.645; in assay [15], -0.1 and -0.81; in assay [17], -0.17 and -0.109. Moreover, the composite z-score is 0.941 and 0.0939 in assay [18]; -0.233 and -1.14 in [19]; -0.277 and -0.33 in assay [20]. For the same compound, the z-score was 0.0163 (inactive) and -0.152 (inactive) in [8]; -0.722 (inactive) and -0.94 (inactive) in [12]; -0.322 (inactive) and -0.469 (inactive) in assay [13]; -0.116 (inactive) and -0.423 (inactive) in [14]; 0.77 (inactive) and 1.76 (inactive) in assay [16].
As for `CCCNC(=O)OC[C@H]1O[C@H](CCON=C(C)CCN2CCc3nc(-c4ccccc4)c(-c4ccccc4)cc3C2)C=C[C@@H]1Oc1ccc(OC)cc1`, the composite z-score was -0.369 in [1]; 0.0379 in assay [2]; -0.116 in assay [3]; 0.118 in assay [4]; -0.247 in assay [5]; 0.48 in assay [6]. Besides, the composite z-score in assay [7] was 0.524; in [9], 0.142; in [10], -0.0994; in assay [11] it was 0.497; in [15], 1.04; in assay [17], -0.0638. For the same compound, the composite z-score in assay [18] was 0.553; in assay [19] it was -0.105; in assay [20], 0.0321. Further, the z-score in assay [8] is 0.198 (inactive); in assay [12], 1.12 (inactive); in assay [13] it was -0.724 (inactive); in [14], -3.57 (inactive); in assay [16] it was 0.385 (inactive).
